SMILES strings stand for the structures. Potency and affinity values are given separately. Records with an inconclusive call do not appear. A call without a number means that no potency is given here. Activity calls are given as the source filed them.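 Rule for the calls: active = in every test run, a fitted half-maximal concentration for signal decrease at or below twice the highest tested concentration; inconclusive = runs disagree, flat 30 to 70% decrease, or poor fit; inactive = the rest.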

This assay is described as follows: activation of miR-122 Renilla sensor silencing – cell-based, Huh7 psiCHECK-miR122, Renilla luciferase, cherry-picked, dose response (AID 651956). The following applies: Huh7 psiCHECK-miR122 Renilla luciferase reporter, 48 h; series mostly up to 35 µM. For orientation: A reporter such as luciferase makes a cellular process visible.
With `CCCNC(=O)C[C@@H]1CC[C@@H]2[C@H](COc3ccc(NC(=O)c4cc(F)cc(F)c4)cc3C(=O)N2C)O1`, the result was inactive.

With `CCOC(=O)C1CN(S(=O)(=O)c2ccccc2)CCN1S(=O)(=O)c1ccccc1` (stereo not drawn), the outcome was inactive.

For the compound `CC(C)NC(=O)N1C[C@@H]2[C@H](c3ccccc31)[C@@H](CO)N2C(=O)c1cccnc1`, the result was inactive.

Turning to `CCN(CC)CCNc1nc(-c2ccccc2)nnc1C(F)(F)F`, the outcome was inactive.

For `Cc1nc(C)c(C(=O)Nc2ccc(Oc3ccccc3)cc2)o1`, the compound was called inactive.

Consider `O=C(NCC(c1cccnc1)N1CCOCC1)NC1CCCCC1` (stereo not drawn), for which the compound was called inactive.

On to `C[C@@H]1CN([C@H](C)CO)C(=O)c2cccc(NC(=O)c3ccc(-c4nccs4)cc3)c2O[C@H]1CN(C)S(=O)(=O)c1ccc(F)cc1`, for which the compound was called inactive.

`C[C@@H]1CN([C@@H](C)CO)S(=O)(=O)c2ccc(/C=C/c3ccccc3)cc2O[C@@H]1CN(C)C(=O)NC1CCCCC1`: the outcome was inactive.

Consider `CCC(=O)N1[C@H](CO)[C@H](c2ccccc2)[C@@H]1CN(C(C)C)S(C)(=O)=O`, for which the compound was called inactive.

As to `Cc1cc(C(F)F)n2ncc(C(=O)NCCc3ccccc3Cl)c2n1`, the result was inactive.

Turning to `CN(Cc1ccccc1)C(=O)COC(=O)c1ccccc1Nc1ccccc1`, the call was inactive.

For `CC(C)CC#Cc1ccc([C@H]2[C@@H](CO)N3CCCCN(S(=O)(=O)Cc4ccccc4)C[C@H]23)cc1`, the compound was classed as inactive.

In the case of `CCCNC(=O)C[C@@H]1CC[C@@H]2[C@@H](COc3ccc(NC(=O)Nc4ccccc4F)cc3C(=O)N2C)O1`, the outcome was inactive.

Regarding `O=C(Nc1nc(-c2cc3ccccc3o2)cs1)c1ccc(S(=O)(=O)N2CCCC2)cc1`, the compound was classed as inactive.

On to `CN1C(=O)c2cc(NC(=O)c3cccs3)ccc2OC[C@H]2O[C@@H](CC(=O)N3CCCCC3)CC[C@H]21`, for which the compound was classed as inactive.

On to `CN(C[C@H]1N[C@@H](CO)[C@@H]1c1ccc(C2=CCCC2)cc1)C(=O)c1ccccn1`, for which the compound was classed as inactive.

As to `CC(C)C(=O)Nc1ccc2c(c1)C(=O)N(C)[C@@H]1CC[C@H](CC(=O)O)O[C@H]1CO2`, the result was inactive.

With `COc1ccc(C#Cc2ccc3c(c2)O[C@H](CN(C)C(=O)CN2CCOCC2)[C@@H](C)CN([C@@H](C)CO)S3(=O)=O)cc1`, the compound was called inactive.

Consider `COc1ccc(C(C#N)Nc2ccc(C)cc2)cc1` (stereo not drawn), for which the outcome was inactive.

In the case of `C/C=C/c1ccc([C@H]2[C@@H](CO)N(Cc3ccccn3)[C@@H]2CNC(=O)CC)cc1`, the compound was classed as inactive.

With `CN1C(=O)c2cc(NC(=O)c3cccc(F)c3)ccc2OC[C@H]2O[C@H](CC(=O)NC3CCC3)CC[C@@H]21`, the call was inactive.

For the compound `CC(=O)N(C)C[C@@H]1[C@@H](c2ccccc2)[C@H](CO)N1C(=O)C1CCC1`, the compound was called inactive.

Regarding `CCCCN1C=C(C(=O)OC)C(c2ccccc2C(F)(F)F)C(C(=O)OC)=C1`, the call was inactive.

As for `CC(C)C(=O)Nc1ccc2c(c1)C(=O)N(C)[C@@H]1CC[C@H](CC(=O)N[C@H](C)c3ccccc3)O[C@@H]1CO2`, the outcome was inactive.

Turning to `COC(=O)C[C@@H]1CC[C@@H]2[C@H](COc3ccc(NC(=O)c4ccc(F)c(F)c4)cc3C(=O)N2C)O1`, the compound was classed as inactive.

As to `Cc1cc(C(=O)Nc2ccc3c(c2)C(=O)N(C)[C@H]2CC[C@@H](CC(=O)N[C@@H](C)c4ccccc4)O[C@H]2CO3)no1`, the compound was called inactive.

As for `COc1ccc(N2CCc3c(C)nc4c(OC)cc(OC)cc4c32)c(OC)c1`, the result was inactive.

With `COCC(=O)NC[C@H]1[C@@H](c2ccc(C3=CCCC3)cc2)[C@@H](CO)N1C(=O)C1CC1`, the outcome was inactive.

Take `Cc1cc(C)cc(Oc2ccc(NC(=O)C3CC=CCC3C(=O)O)cc2)c1` (stereo not drawn): the outcome was inactive.

As for `COc1ccc(-c2cn3c(C)c(C(=O)Nc4cccc(NC(C)=O)c4)sc3n2)cc1`, the outcome was inactive.

As for `Cc1cc(C)cc(NC(=O)Nc2ccc3c(c2)C(=O)N(C)[C@@H]2CC[C@H](CC(=O)O)O[C@@H]2CO3)c1`, the compound was called inactive.

For the compound `CCCNC(=O)Nc1ccc2c(c1)C(=O)N(C)[C@@H]1CC[C@@H](CC(=O)NCC3CCCCC3)O[C@@H]1CO2`, the outcome was inactive.

On to `CCCNC(=O)C[C@@H]1CC[C@H]2[C@@H](COc3ccc(NC(=O)c4ccc(C(F)(F)F)cc4)cc3C(=O)N2C)O1`, for which the compound was called inactive.

As for `Cc1ccc(-c2ccc3c(c2)O[C@H](CN(C)C(=O)CC2CC2)[C@H](C)CN([C@@H](C)CO)S3(=O)=O)cc1`, the result was inactive.

On to `CN1C(=O)c2cc(NC(=O)Nc3ccccc3F)ccc2OC[C@@H]2O[C@H](CC(=O)O)CC[C@@H]21`, for which the call was inactive.

As to `C=CCNC(=S)NNC(=O)Cn1c(-c2ccccc2)cc(=O)n2ncnc12`, the compound was called inactive.

On to `C/C=C/c1ccc([C@@H]2[C@@H](CO)N(Cc3ccccn3)[C@H]2CNC(=O)CC)cc1`, for which the call was inactive.

Take `CCNC(=O)C[C@H]1CC[C@H]2[C@H](COc3ccc(NS(C)(=O)=O)cc3C(=O)N2C)O1`: the result was inactive.

The record behind these values is PubChem BioAssay AID651956 (Broad Institute, 2012).
